Data from PubChem BioAssay AID1345085 (National Center for Advancing Translational Sciences (NCATS), 2018).
Records with an inconclusive call do not appear. Where a call stands in place of a potency, no number is given. The source made the active and inactive calls. Calls follow the shape of the dose curve; as a rule, active = well fitted cell-killing curve with a large enough effect; inconclusive = small, poorly fitted or top-dose-only effect, or effect the other way; inactive = no such curve, though single readings can be large or run the other way.

Test system: Jar
Assay: Confirmatory qHTS for gynecologic anti-cancer compounds from libraries of approved drugs and bioactive compounds; also: nearly all actives have a fitted effect of over 55% in size
Conditions: gynecologic cancer cell panel viability, ATPlite luminescence, 48 h; series mostly up to 57.6 µM
Outline: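 1,000 cells/well; 16 h pre-incubation 37 C, 5% CO2; pin-transferred cpd in DMSO, 11 conc (1:3), 57.5 uM–0.977 nM; 48 h; ATPlite, 15 min RT; luminescence → IC50.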
Potency is read from the fitted curve at half-maximal effect.

| SMILES | Potency |
| --- | --- |
| C[C@H]1CCC/C=C/C2C[C@H](O)C[C@H]2[C@H](O)/C=C/C(=O)O1 (some centres not stated) | 432 nM (active) |
| C=C(C)[C@H]1Cc2c(ccc3c2O[C@@H]2COc4cc(OC)c(OC)cc4[C@@H]2C3=O)O1 | 34.3 nM (active) |
| CCNC(=O)C[C@@H]1N=C(c2ccc(Cl)cc2)c2cc(OC)ccc2-n2c(C)nnc21 | inactive |
| CCC(=O)O[C@H]1CC[C@H]2[C@@H]3CCC4=CC(=O)CC[C@]4(C)[C@H]3CC[C@]12C | inactive |
| C[C@]12CC[C@H]3[C@@H](CCC4=CC(=O)CC[C@@H]43)[C@@H]1CC[C@@H]2OC(=O)CCc1ccccc1 | inactive |
| O=C(O)Cc1ccccc1 | inactive |
| Cc1sc2c(c1C)C(c1ccc(Cl)cc1)=NC(CC(=O)OC(C)(C)C)c1nnc(C)n1-2 (configuration not stated) | 5440 nM (active) |
